From PubChem BioAssay
The list is not random: actives were taken first. Their share in the collection is about 1.2%.
APOBEC3A inh: blocks human APOBEC3A ssDNA deamination. P31941. recombinant A3A, FAM/TAMRA ssDNA deamination fluorescence. inhibition, % at 20 µM. hit rate 0.41% among 330,000. AID 493011;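 active means at least 40% inhibition at 20 µM here, with at most 30% in a related deaminase screen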
Target sequence (P31941 whole entry, looked up): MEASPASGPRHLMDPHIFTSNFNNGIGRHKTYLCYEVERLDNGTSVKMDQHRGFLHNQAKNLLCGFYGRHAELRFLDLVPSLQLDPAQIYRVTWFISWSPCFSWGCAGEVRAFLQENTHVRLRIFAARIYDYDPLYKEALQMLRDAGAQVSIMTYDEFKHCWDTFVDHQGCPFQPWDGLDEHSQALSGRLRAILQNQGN
NALP1 yeast inh: NALP1 inhibition; S. cerevisiae NALP1/ASC/caspase-1 growth, X-gal OD620, 72 h; inhibition, % at 10 µM; hit rate 0.61% among 280,000; in the data active means inhibition mostly above about 24%, no sharp cut-off; inactive means mostly below about 32%
PolyA inhibitor: inhibitors of polyadenylation in S. cerevisiae | hit rate 0.02% among 300,000 | S. cerevisiae SKY197-pL101 polyadenylation reporter, beta-gal luminescence; efflux-impaired pdr1/pdr3 knockout yeast; score 100 = 6 SD above DMSO | activity score, % at 12 µM;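 active means lowest replicate activity score at least 50, where 100 means six control SD above control mean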;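 further: yeast exposed to compound for 9 h at 30 °C; higher score means more reporter readthrough which indicates perturbed polyadenylation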
APOBEC3G inh: inhibitors of human APOBEC3G DNA deaminase. Q9HC16. recombinant A3G, ssDNA deamination FAM/TAMRA fluorescence. inhibition, % at 20 µM. hit rate 0.28% among 330,000;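 active means inhibition of at least 40% at 20 µM, with no more than 30% in the related APOBEC3A deaminase screen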
Target sequence (Q9HC16 whole entry, looked up): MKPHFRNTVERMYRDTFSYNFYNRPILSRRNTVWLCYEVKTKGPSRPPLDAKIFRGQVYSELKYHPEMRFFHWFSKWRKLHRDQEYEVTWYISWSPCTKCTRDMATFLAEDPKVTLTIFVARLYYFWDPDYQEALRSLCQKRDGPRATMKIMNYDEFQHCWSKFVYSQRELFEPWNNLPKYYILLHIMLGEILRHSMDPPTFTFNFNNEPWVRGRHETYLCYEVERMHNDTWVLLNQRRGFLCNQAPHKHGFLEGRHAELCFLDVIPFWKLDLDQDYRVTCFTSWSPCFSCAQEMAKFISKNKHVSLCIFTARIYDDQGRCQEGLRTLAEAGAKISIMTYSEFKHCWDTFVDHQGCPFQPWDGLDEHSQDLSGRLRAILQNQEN
A3A conf: APOBEC3A (human) deaminase inhibition, confirmed. shares compounds with APOBEC3A inh. recombinant A3A, ssDNA deaminase UDG fluorescence assay. inhibition, % at 20 µM. hit rate 63% among 1,400. AID 493151;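 active means inhibition reaching a set limit, 80% of the first screen's cutoff, at 20 µM in any replicate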
UDG ctr A3A: UDG inhibition in APOBEC3A counter-screen | shares compounds with APOBEC3A inh | UDG counterscreen, FAM/TAMRA uracil oligo fluorescence | inhibition, % at 20 µM | 1,000 tested, under 10 active | AID 504714; call rule not given here
Numbers stand for hits; . = inactive; / = no result shown; ! = a repeat was not active.

SMILES | APOBEC3A inh | NALP1 yeast inh | PolyA inhibitor | APOBEC3G inh | A3A conf | UDG ctr A3A
O=[N+]([O-])c1cc(Br)c2nsnc2c1N1CCOCC1 | . | . | . | . | / | /
N=C1/C(=C/c2ccc(Br)o2)C(=O)N=C2SC(CC(=O)N3CCCC3)=NN12 | 43 | . | . | . | 45 | /
CCCCSCCCNC(=O)Nc1cccc(OC)c1 | . | 40 | . | . | / | /
CCOC(=O)C1CCCN(CC(=O)Nc2nc(-c3ccccc3)cs2)C1 (stereo not given) | . | . | . | . | / | /
CC1CCN(C(=O)c2ncn(C)c2C(=O)N2CCC(C)CC2)CC1 | 55 | / | / | . | 69 | .
Cn1c(CBr)c(C(=O)c2ccc([N+](=O)[O-])cc2)c(=O)n(C)c1=O | . | . | . | . | / | /
O=C(CSc1ncccn1)N1CCN(C(c2ccccc2)c2ccccc2)CC1 | 47 | . | . | . | 70 | .
Cc1cc(NC(=O)C(C)Sc2nnc(NCc3ccco3)s2)no1 (stereo not given) | . | / | / | . | / | /
Nc1nc(SCc2ccc(Cl)cc2Cl)n[nH]1 | . | . | . | . | / | /
Cc1c(NC(=O)c2ccc(F)cc2)c(=O)n(-c2ccccc2)n1C | . | 36 | . | . | / | /
Cc1ccc(-c2nnc(N(C)C(=O)c3cccnc3)s2)cc1 | . | 41 | . | . | / | /
CCCCn1c(N)c(N(CC(C)C)C(=O)C2=COCCO2)c(=O)[nH]c1=O | . | / | / | . | / | /
O=[N+]([O-])c1cccc(-c2n[nH]c(=S)n2Cc2ccccc2)c1 | . | . | . | . | / | /
CC(C)(C)[C@@H]1COC(=O)[C@@H](Cc2ccc(F)cc2)C/C=C\C[C@H](CC(=O)N(CCO)Cc2ccccc2)C(=O)N1 | . | / | / | . | / | /
N#CC1(NC(=O)COc2ccc(S(=O)(=O)N3CCCC3)cc2[N+](=O)[O-])CCCCC1 | 51 | / | . | . | . | /
CCN(C(=O)Cn1c(=O)oc2ccccc21)c1cccc(C)c1 | 100 | . | . | . | . | /
CNC(=O)c1cc(Cl)c(OC)c(OC)c1 | 57 | . | . | . | . | /
O=C(COc1coc(CN2CCN(c3ccc(F)cc3)CC2)cc1=O)NCC1CCCO1 (stereo not given) | . | / | . | . | / | /
CCCOc1ccc(CCc2n[nH]c(=S)n2-c2ccccc2)cc1 | . | . | . | . | / | /
CC(C)(C)c1ccc(NC(=O)C2=CN3CCS(=O)(=O)N=C3C=C2)cc1 | 51 | / | / | . | 71 | .
Cc1cccc(NC(=O)c2nc[nH]c2C(=O)N2CCN(c3ccccc3)CC2)c1 | . | / | / | . | / | /
CCCc1nnc(NC(=O)c2cc3ccccc3o2)s1 | . | . | . | . | / | /
N=C1/C(=C/c2ccco2)C(=O)N=C2SC(CC(=O)N3CCCC3)=NN12 | 51 | . | . | . | 42 | .
COc1ccc(S(=O)(=O)N2CCOCC2)cc1NC(=O)C1CC1 | . | / | / | . | / | /
Nc1nc(COc2ccccc2)cs1 | . | . | . | . | / | /
SMILES | APOBEC3A inh | NALP1 yeast inh | PolyA inhibitor | APOBEC3G inh | A3A conf | UDG ctr A3A
Cc1ccc(C(C(=O)NC2CCCCC2)N(C(=O)Cc2c[nH]c3ccccc23)c2ccccc2C)o1 (stereo not given) | 45 | . | . | . | . | .
C[N+](C)(C)CCCCCCC(=O)/C=N/O | 61 | . | . | . | 67 | .
CC12CCC(=O)N1C(C(=O)Nc1ccc(F)c(Cl)c1)CS2 (stereo not given) | . | / | . | . | / | /
CC(=O)Nc1ccc(S(=O)(=O)N2CCN(Cc3cccs3)CC2)cc1 | . | 26 | . | . | / | /
CC1CC(OCC(O)C[N+]2(C)CCOCC2)CC(C)(C)C1 (stereo not given) | 62 | . | . | . | 69 | .
CCNc1ccc(Br)cc(C(=O)/C=C/c2ccc3c(c2)OCO3)c1=O | 46 | . | . | . | 19 | .
CCN1CCN(c2ccc(S(=O)(=O)N3CCOCC3)cc2NC(=O)c2ccc(Cl)cc2Cl)CC1 | 45 | / | . | . | . | /
CC(C)[N+](C)(C)CC#CC(O)(c1ccccc1)c1ccccc1 | 65 | / | . | . | 73 | .
O=c1[nH]cnc(O)c1C(c1ccc2c(c1)OCO2)c1c(O)nc[nH]c1=O | . | 28 | . | . | / | /
CCN1CCN(S(=O)(=O)c2ccc(Cl)c(C(=O)Nc3ccccc3N3CCOCC3)c2)CC1 | 53 | / | . | . | 57 | .
O=C1CCCC(=O)N1c1ccc(F)cc1 | . | . | . | . | / | /
Cc1ccc(C)c(S(=O)(=O)N2CCN(c3ncccn3)CC2)c1 | . | 34 | . | . | / | /
CC1CCC/C(=N/NC(=O)c2ccccc2-n2cccc2)C1 (stereo not given) | 53 | . | . | . | 13 | .
COc1ccc(CNC(=O)CSc2nnc(C3CC3)n2C2CC2)cc1 | . | / | / | . | / | /
Cc1ccc(-c2nn3c(C)nnc3s2)cc1NC(=O)CSc1ccc(Cl)cc1 | . | . | 88 | . | / | /
CC(=O)c1ccc[n+](CC(=O)NC(C)c2ccccc2)c1 (stereo not given) | 62 | . | . | . | 64 | .
CCNc1ccc(Br)cc(C(=O)/C=C/c2ccc(Cl)cc2)c1=O | . | . | . | . | / | /
S=c1[nH]nc(-c2cccc(Cl)c2)n1Cc1ccccc1 | . | . | . | . | / | /
Cc1cccc(-c2n[nH]c(=S)n2/N=C/c2ccc(C)o2)c1 | . | . | . | . | / | /
c1ccc2[nH]c(-c3ccnc4ccccc34)nc2c1 | 98! | . | . | . | . | /
Cc1cc(C(=O)OCC(=O)Nc2ccccc2C#N)c(C)o1 | . | / | / | . | / | /
O=C(c1ccco1)N1CCN(C(=O)c2ccc(CS(=O)c3ccc(F)cc3)o2)CC1 (stereo not given) | . | 44 | . | . | / | /
O=C(O)c1ccc2c3c(cccc13)C(=O)N(c1ccccc1)C2=O | 63 | . | . | . | 55 | .
Oc1ccccc1N=Cc1sc2ccccc2c1Cl | . | 54 | . | . | / | /
CCOc1ccc(NC(C(=O)Nc2cccc(C(C)=O)c2)c2ccccc2)cc1 (stereo not given) | 43 | . | . | . | . | .
SMILES | APOBEC3A inh | NALP1 yeast inh | PolyA inhibitor | APOBEC3G inh | A3A conf | UDG ctr A3A
CCC(=O)Nc1ccc(C(=O)COC(=O)Cc2ccsc2)cc1 | . | / | / | . | / | /
CC(C)(C)C1CCC(OC(=O)C[N+]2(C)CCCCC2)CC1 (stereo not given) | 90 | . | . | . | 84 | .
c1ccc2c(Nc3nc(N4CCOCC4)c4ccccc4n3)cccc2c1 | . | 91 | . | . | / | /
CSc1cccc(NC(=O)CN(C2CCCCC2)S(C)(=O)=O)c1 | 65 | . | . | . | . | .
Cc1ccc(/C=C2\C(=N)N3N=C(CC(=O)N4CCCCC4)SC3=NC2=O)cc1 | . | . | . | . | / | /
Cc1cccc(-c2cc3nc(C)cc(NCCCN(C)C)n3n2)c1 | . | . | . | . | / | /
COC(=O)C1(CCSC)NC(c2ccc(O)cc2)C2C(=O)N(c3ccc(F)cc3)C(=O)C21 (stereo not given) | . | . | . | . | / | /
COc1cccc2c1C(=O)c1c(O)c3c(c(O)c1C2=O)C[C@](O)(C(C)=O)C[C@H]3O[C@@H]1C[C@@H](N)[C@@H](O)[C@@H](C)O1 | 50 | / | . | . | 42 | /
N#C/C(=C\c1cccnc1)C(=O)Nc1ccc(S(N)(=O)=O)cc1 | . | . | . | . | / | /
